ChEMBL document CHEMBL3988442, “University of Dundee, Small-Polar-MMV Screening Library” (2021)
About 440 (0.52%) of roughly 85,000 compounds showed an effect of 50% or more. The entries come from a sample that favours strong results as a whole.

Experiment: In vitro enzyme assay to detect hydrolysis of chlorophenol red-beta-D-[…] directly proportional to the number of Toxoplasma stably expressing beta-galactosidase
Type: functional, organism-based, Toxoplasma gondii
Set-up: scale not given: in the data most compounds retested in dose-response had high values

SMILES | Percent Effect (50 µM) | Percent Effect (10 µM)
Cc1cc(C(=O)NCc2ccco2)nn1C | – | 56.09%
Cc1ccc(C(=O)N2C[C@@H](CO)[C@H](N(C)C)C2)cc1 | 0.785% | –
Cn1cccc1C(=O)N1C[C@@H](OCc2ccncc2)[C@@H]2OCCC[C@@H]21.O=C(O)C(F)(F)F | – | 96.07%
CC(N)c1nnc2ccccn12 (stereo not given) | 17.22% | –
Cc1nc(NCc2cccnc2)c2c(n1)c(C)nn2C | – | -7.547%
Nc1c[nH]nc1C(=O)NCc1cccc(Cl)c1 | 95.75% | –
CC1CCN(CCNC(=O)Nc2ncnn2C)CC1 | 93.89% | –
CC(C)(C)NCC(=O)Nc1ccc(Cl)cn1 | -9.06% | –
CC(=O)Nc1ncc(S(=O)(=O)Nc2ccc(C)cc2)s1 | – | 70.91%
CSCC(CCO)NC(=O)c1cccc(Cl)c1F (stereo not given) | – | -4.915%
CSCC(CCO)NC(=O)c1cc(F)ccc1O (stereo not given) | 96.99% | –
CCOc1ncccc1C(=O)N1CCCN(C)CC1 | 3.231% | –
OCc1cnc2c(F)cccc2c1 | -7.989% | –
COc1ccc(C(CO)N(C)Cc2ccncc2)cc1 (stereo not given) | 7.987% | –
CC(C)n1cnnc1CN1CCN(c2nc[nH]n2)CC1 | 14.64% | –
CCNc1ncc2c(n1)CN(c1ccc(OC(F)(F)F)cc1)C2=O | – | 64.71%
Cn1nnnc1SCCNC(=O)c1cccc2ccnn12 | – | -7.372%
O=C1c2ccc(F)cc2C(=O)N1Cc1nnsc1Cl | 52.75% | –
OCCNc1nccc(-c2c[nH]nc2-c2cccnc2)n1 | – | -8.104%
CN(C)CCCNCCC(Cc1ccccc1)C1CCOC(C)(C)C1.O=C(O)C(=O)O (stereo not given) | – | 77.21%
CN(CCOc1ccc(Cl)cc1)CCC(N)=O | -5.352% | –
CN(C)CC(=O)NC(C)(C(N)=O)c1cccc(Cl)c1 (stereo not given) | 2.258% | –
CCN1CCc2nc(NC(=O)c3ccncc3)sc2C1 | 61.16% | –
CC(Cc1ccco1)NS(=O)(=O)N1CCCCC1 (stereo not given) | – | 0.1189%

SMILES | Percent Effect (50 µM) | Percent Effect (10 µM)
COCCCNC(=O)CN(C)c1ccccc1F | 2.537% | –
CCO[C@@H]1COCC[C@H]1NC(=O)c1cncn1C | 0.586% | –
CCS(=O)(=O)CCC(=O)Nc1cccc(F)c1 | 5.162% | –
CN(C)C(=O)C1(N)CCCC1 | 3.679% | –
Cc1ccccc1CC(=O)N(C)C | -4.007% | –
CCn1cc(N2Cc3nc(N)ncc3C2=O)cn1 | – | 10.4%
CCS(=O)(=O)CCN(C)C(=O)Nc1cc(F)cc(Cl)c1 | 0.02752% | –
CCn1ncnc1CN1CCCC2(C1)CN(C)C(=O)O2 (stereo not given) | -8.186% | –
Cc1nc2ccc(C(=O)N3CC(O)C3)cc2nc1C | -4.584% | –
CSCC(=O)N1CCN(Cc2nccn2C)CC1 | 0.586% | –
COC(=O)c1cnc(OC)cn1 | 10.7% | –
CC(=O)c1ccc(C(=O)NCCCOC(C)c2ccccc2)s1 (stereo not given) | – | -2.061%
CC(O)C(=O)Nc1ccc(Cl)c(OC(F)F)c1 (stereo not given) | -7.05% | –
O=C(NC1CCCC1)c1cnccn1 | 54.91% | –
Cc1n[nH]c(C)c1S(=O)(=O)N1CCC(N)CC1 | 2.469% | –
CCCc1nc(NCCOC)c2c(n1)c(C)nn2CC | – | 57.71%
CC(=O)NC1CCNC1 (stereo not given) | 26.97% | –
Cc1cccc(C2CCCN2)n1 (stereo not given) | -3.572% | –
CCN1CN=C(NS(=O)(=O)c2ccc(C)cc2)NC1 | -65% | –
O=S(=O)(NCC1(O)CCOc2ccccc21)c1ccc(Br)s1 (stereo not given) | – | 53.2%
CNC(=O)Cc1cccs1 | 0.3815% | –
CC1Cc2ccccc2N1C(=O)c1ccccn1 (stereo not given) | 2.942% | –
CCCc1nc(NCC(=O)N2CCOCC2)c2c(n1)c(C)nn2CC | – | 3.704%
Cc1cn2c(n1)C(CNCc1cccc3c1OCO3)CCC2 (stereo not given) | – | 1.818%

SMILES | Percent Effect (50 µM) | Percent Effect (10 µM)
OC1(CNCCCn2cc(Cl)cn2)CCCNC1 (stereo not given) | -11.83% | –
CNc1ncc2c(n1)CN(CCc1ccccc1)C2=O | – | -25.26%
CC(C)C(=O)N1CCN(CCc2ccccn2)CC1 | -1.569% | –
Cc1ccc(Cn2cc(Br)c(NS(C)(=O)=O)n2)cc1 | – | 20%
CCOc1ccccc1C(=O)N1CCC(N)CC1 | 9.165% | –
CC(C)n1cccc1C(=O)NCCc1cncn1C | 7.567% | –
O=C(Cn1cc(Br)cn1)N1N=CCC1(O)C(F)(F)F (stereo not given) | -25.92% | –
CNc1ncc2c(n1)CN(C1CC(C)(C)NC(C)(C)C1)C2=O | – | -1.01%
COc1cccc(-c2cc(C(=O)Nc3nc[nH]n3)[nH]n2)c1 | – | 20.51%
CCCc1nc(N2CCCCCC2)c2c(n1)c(C)nn2CC | – | 14.57%
O=C(CN1CCN(C(=O)c2ccco2)CC1)NC1CC1 | 54.85% | –
CN(CC1CCOCC1)C(=O)c1ccc(CN)cc1 | 0.3864% | –
c1ccc(N2CCCC2)nc1 | -4.186% | –
Cn1nc(CNC(=O)C2CC2)cc1C1CC1 | – | -6.984%
CNCC(C)CNC(=O)c1ccc(C(N)=O)nc1 (stereo not given) | -13.42% | –
COc1ccccc1SC(C)C(=O)N1CCNC1=O (stereo not given) | 15.55% | –
CNC(=O)C1CNC1 | 0.513% | –
CC(C)c1cc(NC(=O)c2ccc(NC3CC3)nc2)[nH]n1 | – | 3.917%
CCc1ncc(C(=O)c2ccc(OC)cc2)n1C | – | -0.6627%
COCCN(CC(=O)N(C)C)c1ncccn1 | 1.212% | –
Cc1ccc(OCCN2CCOCC2)cc1 | -4.655% | –
O=C(NCc1csc(N2CCCC2)n1)C1CNCCO1 (stereo not given) | 26.16% | –
Cn1cc(C(N)=O)c(NCc2ccc(F)c(C#N)c2)n1 | -8.67% | –
Cc1ccc(C)c(-c2[nH]c3ccccc3c2C(=O)O)c1 | – | 7.079%

SMILES | Percent Effect (50 µM) | Percent Effect (10 µM)
c1cc(SCCOCC2CCCO2)ccn1 (stereo not given) | 73.14% | –
CCNc1ncc2c(n1)CN(c1cccc(OC)c1)C2=O | – | 76.16%
CC(C)C(CN)N1CCN(C)CC1 (stereo not given) | 18.88% | –
CNC(=O)CN1CCC(NC(=O)c2cccs2)CC1 | -6.649% | –
Cn1nccc1C(=O)NC1Cc2ccccc2C1 | 4.859% | –
Cc1ccc(CN(CC(=O)N2CCNC2=O)C(C)C)s1 | -25.32% | –
OC1(c2ccccc2)CCCNCC1 (stereo not given) | 3.493% | –
Cc1cccc(C)c1OCC(=O)N1CCOCC1c1ncon1 (stereo not given) | – | 56.8%
CC(=O)N1CCCCCC1C1CCNCC1 (stereo not given) | -20.88% | –
CCS(=O)(=O)Nc1ccc(C(=O)NC2CC2)cc1 | -14.67% | –
CN(Cc1ccccc1)C(=O)CN1CCCC(Cn2cncn2)C1 (stereo not given) | – | -36.27%
CCSCCC(C)N(C)C(=O)c1ccn(C)c(=O)c1 (stereo not given) | -4.294% | –
Cc1cc(C(=O)NCc2ccc(CO)cc2)cc(C)n1 | 4.895% | –
c1ccc(-c2ncn(CCCN3CCOCC3)c2-c2ccncc2)cc1 | – | 36.16%
Cn1nc(C(=O)NC2CCCC2)cc1NC(=O)C1CC1 | – | -6.404%
c1ccc(C2=NOC3(CCN(Cc4c[nH]c5ccccc45)CC3)C2)cc1 | – | 73.52%
COCc1ccc(C(=O)N2CCC(Oc3ccccc3)(C(=O)O)CC2)o1 | – | 0.5821%
CC(C)Nc1cc(-c2c[nH]nc2C2CCN(C(=O)C3CCC3)C2)ccn1 (stereo not given) | – | 95.4%
CCn1nc(C)c2nnn(CC(=O)Nc3ccc(C)cc3)c(=O)c21 | – | 5.455%
CN1CCC(c2n[nH]cc2-c2ccnc(N)c2)C1 (stereo not given) | – | -7.314%
CC(CO)(CO)NC(=O)Nc1cc(Br)ccc1F | 12.92% | –
CCNC(=O)CN1CCCC(c2nccn2CC)C1 (stereo not given) | 95.83% | –
Clc1ccccc1-c1cc(CNc2ncnc3c2CCNCC3)no1 | – | 22.17%
CCN(CC(C)(C)O)C(=O)c1nccc2ccccc12 | -2.694% | –

SMILES | Percent Effect (50 µM) | Percent Effect (10 µM)
CCOCC(C)OC(=O)c1ccnn1C (stereo not given) | 57.1% | –
CCS(=O)(=O)NCCNCc1ccc(Cl)cc1F | -9.661% | –
CN1CCC(CNC(=O)CCc2cccs2)C1 (stereo not given) | -16.97% | –
CCN1CCCN(c2ccccn2)CC1 | 3.404% | –
COc1c(C(=O)NCc2cccnc2)nnn1Cc1ccc(C)cc1 | – | 3.825%
CSCC(CCO)NC(=O)c1coc2ccccc12 (stereo not given) | -6.179% | –
COc1ccccc1Nc1nc2c(C)nn(C)c2c(=O)n1C | – | 9.981%
Cc1nn(C)c(C)c1CC(=O)NCCc1ccccn1 | -1.397% | –
CCCn1cnnc1CNC | 0.9072% | –
c1ccc(COCCc2noc(C3CNC3)n2)cc1 | 62.37% | –
Cc1ccc2[nH]c(CN3CCC(O)C3)cc(=O)c2c1 (stereo not given) | -10.62% | –
OC[C@@H]1CCCN1c1nccc(-c2c[nH]nc2-c2ccncc2)n1 | – | -24.25%
CC(=O)Nc1ncc(S(=O)(=O)Nc2ccc3c(c2)OCCO3)s1 | – | 68.62%
Cc1ccoc1C(=O)NC1CCN(Cc2ccccc2F)CC1 | – | -8.886%
NCC(c1ccc(Cl)cc1)N1CCc2sccc2C1 (stereo not given) | – | 32.54%
CC(C)NC(C1CCNCC1)[C@H]1C[C@H](O)C1 (stereo not given in full) | 23.17% | –
CC(CNC(=O)Nc1cn[nH]c1)N(C)C (stereo not given) | -3.915% | –
CC(C)N1CCCN(c2nc(-c3cccnc3)nc3c2cnn3C)CC1 | – | 55.95%
COCCc1noc(C2CCN(CC(N)=O)CC2)n1 | 1.681% | –
CC(=O)NCCCc1nc2ccccc2n1C | -0.2926% | –
CCc1cccc(NC(=O)C2CCCN(C(C)=O)C2)c1 (stereo not given) | 4.153% | –
Cl.NCCC(=O)Nc1ccc(-c2ccccc2)cc1 | – | 10.41%
CCNc1ncc(C(=O)N2CCCCC2)s1 | 3.681% | –
CCN(Cc1ccncc1)c1cc(C2CCCNC2)nc(C)n1 (stereo not given) | – | 14.41%
